# RECQ1 inh: qHTS Assay for Inhibitors of RecQ-Like Dna Helicase 1 (RECQ1); ATP-dependent DNA helicase Q1 (Homo sapiens), P46063; RECQ1 DNA unwinding, red fluorescence kinetic read; Potency, µM (top dose mostly 57.3 µM), inactives show at the highest dose activity, negative = inhibition, usual class: inhibitors; 240,000 tested, 0.54% active;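 also: plate controls were vehicle for no effect and no enzyme for full effect; nearly all actives have a fitted effect of over 30% in size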
#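 50 nM RECQ1T1 preincubated 15 min with compound in Tris pH 8.0 buffer with MgCl2, DTT, Tween-20 and 2.5 ug/ml poly(dI-dC); started with 200 nM TAMRA/BHQ-2 forked duplex and 2 mM ATP. Unwinding read as fluorescence (525/598 nm), two reads 2 h apart.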
# BLM inh: qHTS Assay for Inhibitors of Bloom's syndrome helicase (BLM). 350,000 tested, 0.2% active. Potency, µM (highest dose often 56.1 µM), without a hit: at the highest dose activity change, negative = inhibition, hits mostly inhibitors. recombinant BLM DNA unwinding, fluorescence dequenching;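 also: plate controls were vehicle for no effect and no enzyme for full effect; nearly all actives have a fitted effect of over 35% in size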
# TDP1 block: qHTS Assay for Inhibitors of Tyrosyl-DNA Phosphodiesterase (TDP1) | Potency, µM (doses to about 130 µM), for inactives: at the top dose activity change, negative = inhibition, hits mostly inhibitors | Tyrosyl-DNA phosphodiesterase 1 (Homo sapiens), Q9NUW8 | AID 485290, 2010 | recombinant TDP1, AlphaScreen DNA substrate cleavage | 350,000 tested, 0.28% active; also: nearly all actives have a fitted effect of over 40% in size
#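 Tdp1 1 nM final; 15 min RT w/ cpd; substrate 15 nM, 5 min; beads 10 ug/ml, 10 min; AlphaScreen read. Neg ctrl: no enzyme.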
# APE1 inh: qHTS Assay for Inhibitors of the Human Apurinic/apyrimidinic Endonuclease 1 (APE1); 350,000 tested, 0.35% active; AID 2517, 2012; Potency, µM (highest dose often 65.8 µM), for the others: at the top dose activity change, negative = inhibition, hits mostly inhibitors; recombinant APE1, TAMRA/BHQ-2 abasic DNA cleavage fluorescence;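 also: plate controls were vehicle for no effect and reference inhibitor for full effect; nearly all actives have a fitted effect of over 55% in size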
#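 0.75 nM APE1 + cpd, 15 min RT; start w/ 50 nM TAMRA/BHQ-2 THF-abasic dsDNA; kinetic fluor 525/598 nm ×3 reads @60 s; Δ(read3−read1); normalized to DMSO and NSC13755 control wells.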
# FEN1 inhibitor: qHTS Assay for the Inhibitors of Human Flap endonuclease 1 (FEN1). P39748. Recombinant FEN1 flap cleavage, fluorescence, 15 min. Potency, µM (doses to about 114 µM), for the others: at the highest dose activity change, negative = inhibition, hits mostly inhibitors. 390,000 tested, 0.35% active; also: nearly all actives have a fitted effect of over 65% in size
#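 Nuclease activity of 10 nM FEN1 was measured after 15 min of room-temperature exposure to titrated compounds, by adding 50 nM flap substrate and reading plates at 0 and 15 min.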
# Starred values were filed as active, the others as inactive; i = inactive; u = inconclusive; x = not tested or not shown; ! = repeats disagree; [ ] = another dose, or the depositor's remark. In the library only some 0.92% were active in any assay of this set; here they are far more common. Calls follow the shape of the dose curve; as a rule, active = well fitted curve in the direction sought with a large enough effect; inconclusive = small, poorly fitted or top-dose-only effect, or another doubt; inactive = no such curve, though single readings can be large; an effect the other way counts as inactive or inconclusive. Unless noted, % is scaled to controls: 0 for no effect and ±100 for the full control effect; potency is read from the fitted curve at half-maximal effect.
SMILES,RECQ1 inh,BLM inh,TDP1 block,APE1 inh,FEN1 inhibitor
O=C(O[C@@H]1Cc2c(O)cc(O)cc2O[C@@H]1c1cc(O)c(O)c(O)c1)c1cc(O)c(O)c(O)c1,3.2µM*,-5%,x,0.89µM*,x
CN1CCc2cc(O)cc3c2[C@H]1Cc1ccc(O)c(O)c1-3,x,x,x,x,79µM*!
O=C(O)CBr,-12%,x,12%,-2%,x
Cc1cc(/C=C2/C(=O)NC(=O)N(C)C2=O)c(C)n1-c1ccccc1,i,-6%,-3%,-8%,-3%
CCCCn1c(NC(=O)c2ccc(Br)o2)c(C(=O)OCC)c2nc3ccccc3nc21,-1%,22µM*,0%,6%,-16%
Cc1cccc(N2C(=O)NC(=O)/C(=C\c3ccc4c(c3)CCCN4Cc3ccccc3)C2=O)c1,32µM*,-24%,5%,11%,-18%
COC[C@H]1OC(=O)c2coc3c2[C@@]1(C)C1=C(C3=O)[C@H]2CCC(=O)[C@@]2(C)C[C@H]1OC(C)=O,13µM*,1%,13%[56.1 µM],-9%,x
O=C1C(I)=CC(=C(c2cc(I)c(O)c(I)c2)c2ccccc2C(=O)O)C=C1I,x,16µM*,x,u,x
CC1=C(O)C(=O)C=C2C1=CC=C1C2(C)CCC2(C)C3CC(C)(C(=O)O)CCC3(C)CCC12C (stereo not given),x,x,x,x,40µM*
Cc1cc(C=C2C(=O)N(C)C(=S)N(C)C2=O)c(C)n1-c1cccnc1,-4%,18µM*,1%,-4%,5%
Cc1ccc(OP(=O)(Oc2ccc(C)cc2)Oc2ccc(C)cc2)cc1,-1%,x,-10%,-7%,x
O=C1NC(=O)C(=C/C=C/c2coc3ccc(Br)cc3c2=O)C(=O)N1,35µM*,-14%,0%,u,x
COc1ccc(CN2C(=O)NC(=O)/C(=C/c3cc(OC)c(OC)c(OC)c3)C2=O)cc1,-6%,-2%,x,2%,-16%
O=C1NC(=O)N(Cc2ccc(F)cc2)C(=O)/C1=C\C=C\c1ccco1,28µM*,u,x,u,u
NC1CCCC[C@H]1N (stereo not given in full),-8%,-5%,8%,-3%,x
Oc1cc[c]([Hg][Cl])cc1,x,4%,x,x,x
COC(=O)C[C@@](O)(CCC(C)(C)O)C(=O)O[C@@H]1C(OC)=C[C@]23CCCN2CCc2cc4c(cc2[C@@H]13)OCO4,-7%,-1%,4%,0%,x
c1ccncc1,-6%,x,17%,3%,x
C#CCOCCOCCOCCNc1nc(N2CCN(C(=O)CCCCCCCCCCNC(=O)[C@H]([C@@H](C)CC)n3cc(CCCCN=C(N)N)nn3)CC2)nc(N2CCN(C(=O)CCCCCCCCCCNC(=O)[C@H](CO)n3cc(CCCCCN)nn3)CC2)n1,x,x,15%,u,25µM*
[O]=[Sb]([OH])([OH])[c]1ccccc1,x,x,u,x,50µM*
C[C@@H]1CC[C@@]2(OC1)O[C@H]1[C@@H](O)[C@H]3[C@@H]4CC[C@H]5C[C@@H](O[C@@H]6O[C@H](CO)[C@H](O[C@@H]7O[C@H](CO)[C@@H](O)[C@H](O[C@@H]8OC[C@@H](O)[C@H](O)[C@H]8O)[C@H]7O[C@@H]7O[C@H](CO)[C@@H](O)[C@H](O[C@@H]8O[C@H](CO)[C@@H](O)[C@H](O)[C@H]8O)[C@H]7O)[C@H](O)[C@H]6O)[C@H](O)C[C@]5(C)[C@H]4CC[C@]3(C)[C@H]1[C@@H]2C,-9%,x,14%,14%,x
Cc1c(O)c(O)cc2c1CC=C1[C@]3(C)CC[C@]4(C)CC[C@@](C)(C(=O)O)CC4[C@]3(C)CC[C@]12C (stereo not given in full),1%,-4%,13%[56.1 µM],1%,x
CCCCOC(=O)c1ccccc1C(=O)OCc1ccccc1,-1%,x,40µM*!,37%,-26%
O=c1[nH]c(=S)[nH]c(O)c1N=Nc1ccc(S(=O)(=O)N2CCOCC2)cc1,i,-18%,20µM*,u,-4%
CN1C(=O)[C@]23CC4=CC=C[C@H](O)[C@H]4N2C(=O)[C@@]1(CO)SS3,9%,-2%,6%,-2%,x
SMILES,RECQ1 inh,BLM inh,TDP1 block,APE1 inh,FEN1 inhibitor
CCOC(=O)CC(SP(=O)(OC)OC)C(=O)OCC (stereo not given),0%,x,x,1%,x
COc1c(C(C)(C)C)cc([N+](=O)[O-])c(C)c1[N+](=O)[O-],-5%,x,17%,1%,x
CSSC,8%,x,12%,-4%,x
COc1ccc(OC)c(C(O)C(C)N)c1 (stereo not given),6%,2%,3%,5%,2%
Cc1ccccc1N1C(=O)/C(=C/c2ccco2)C(=O)NC1=S,x,0.89µM*,x,0.075µM*,x
CC(=O)[C@H]1CC[C@H]2C3CC[C@H]4C[C@](C)(O)CC[C@]4(C)C3CC[C@]12C (stereo not given in full),-1%,-3%,4%,12%,x
Cn1ncnc2c(=O)n(C)c(=O)nc1-2,u,1.1µM*,6%,u,13%
OCC[n+]1c2ccccc2nc2ccc(N3CCOCC3)cc21,13µM*,u,6%,-9%,3%
CCCN(CCC)CCc1ccc(O)c(O)c1,-1%,x,-7%,0%,x
Cc1cc(/C=C2\C(=O)NC(=O)N(c3ccccc3F)C2=O)c(C)n1-c1cc(C(=O)O)cc(C(=O)O)c1,x,44%,x,11µM*,u
COC(=O)[C@@H]1[C@@H]2C[C@H]3c4[nH]c5cc(OC)ccc5c4CCN3C[C@@H]2C[C@H](OC(=O)/C=C\c2cc(OC)c(OC)c(OC)c2)[C@H]1OC,-3%[25.9 µM],-5%[21.4 µM],19%[21 µM],x,x
CCOC(=O)c1c(N)n(CCN2CCCCC2)c2nc3ccccc3nc12,-4%,38%,4%,2%,0%
CN(CC(=O)O)C(=O)[C@H](Cc1ccccc1)NC(=O)[C@@H](CCCN=C(N)N)NC(=O)[C@@H](N)Cc1ccc(O)cc1,-4%,-1%,6%,-8%,x
C[N+](=O)[O-],-1%,x,3%,4%,x
COCCN(CCOC)C(=O)CCn1c(=O)oc2ccccc21,14%,6%,2%,19%,-1%
CCOc1ccc(N2C(=O)/C(=C/c3ccco3)C(=O)NC2=S)cc1,x,u,x,21µM*,u
Cc1cc(C)cc(N2C(=O)NC(=O)/C(=C\C=C\c3ccco3)C2=O)c1,14µM*,2%,-2%,12%,-13%
O=C1C(Cl)=C(Cl)C(=O)C(Cl)=C1Cl,u,-11%,x,40µM*,x
CNC(C)Cc1ccc(OC)cc1 (stereo not given),-12%,-10%,2%,-4%,x
OC(c1ccc(Cl)cc1)(c1ccc(Cl)cc1)C(Cl)(Cl)Cl,-9%,x,0%,-1%,x
Cc1ccc(C(=O)Nc2ccccc2)cc1S(=O)(=O)N1CCCC1,x,-5%,2%,x,2%
